Assay results: PubChem BioAssay (NCI)
Compounds without any hit were thinned out: in the full panel of roughly 83,000, 20% have a hit.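 Step 1: grow cells in 96-well plates. Step 2: add test compound at a single concentration. Step 3: incubate 48 h. Step 4: record percent growth.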 Unmarked numbers belong to inactive results. Calls of active or inactive are those of the source. How the source made its calls: active means growth percent below 10; inactive means the rest.

Key:
Test in all cases: NCI-60 one-dose screen, 48 h (100 = growth as untreated, 0 = no growth, -100 = all killed)
Conditions in all cases: 10 µM unless noted
[1] = tested on: EKVX NSCLC
[2] = tested on: SN12C renal
[3] = tested on: UO-31 renal
[4] = tested on: ACHN renal
[5] = tested on: CAKI-1 renal
[6] = tested on: A498 renal
[7] = tested on: CCRF-CEM leukemia
[8] = tested on: MOLT-4 leukemia
[9] = tested on: TK-10 renal

Compound	growth [1]	growth [2]	growth [3]	growth [4]	growth [5]	growth [6]	growth [7]	growth [8]	growth [9]
CC1(C)CC2(C)CC(=O)C1C(C(=O)O)C2C(=O)O (stereo not given)	121%	105%	98%	97.2%	114%	111%	99.4%	94.3%	
CCCCOP(=O)(OCCCC)C(C(=O)OCC)C(CC(=O)OCC)C(=O)OCC (stereo not given)		100%	91.9%	93.2%	98.4%	97.8%		109%	
C=C1CC[C@@H]2[C@](C)(COC(C)=O)[C@H](OC(C)=O)CC[C@@]2(C)[C@@H]1CC(NCc1ccccc1)C1=CCOC1=O (stereo not given in full)	53.9%	58.2%	29.1%		49.6%	56.2%	20.9%	-3.86% (active)	
O=C(CSc1nnc(-c2cc(-c3ccccc3)nc3ccccc23)o1)c1ccc(Br)cc1	107%	98%		107%	91.2%	102%	105%	104%	
CCOC(=O)c1cnc2c(C)cc(C)cc2c1NCCCN(C)C	41%	37.6%		28.7%	-7.71% (active)	64.5%	19.8%	5.24% (active)	30.7%
COc1ccc(/C=C2\CCc3ccccc3C2=O)cc1		94.5%	87.5%	111%	50.8%				79.8%
COc1cc(C2CC(C3C(=O)N(C)C(=O)N(C)C3=O)=NN2c2cc(Cl)cc(Cl)c2)cc(OC)c1OC (stereo not given)	93.8%	93.6%		96.3%		88.5%	88.3%	88.9%	94.1%
Nc1c(C(=O)Nc2cccc(Cl)c2)sc2nc3c(cc12)C(O)CCC3 (stereo not given)		35.5%	41.9%		37%		15.7%	16.3%	
O=C(Nc1ccccc1S)c1ccccc1	94.6%	95.2%	91.8%	104%		86.5%	106%	82%	
CCCCCCCCN(CCO)CCCCCCCC		104%	80.2%	96.6%	109%	111%	99.4%	90.7%	109%
CCCCCCCCCCNCCSS(=O)(=O)O	101%	31.5%	70.6%	92.6%	98.8%	101%	50.3%	9.96% (active)	
O=[N+]([O-])c1ccc(NS(=O)(=O)c2ccc(Cl)c(Cl)c2)cc1		60.9%	70%	94%	65.2%	55.9%		81.3%	94.3%
COc1cccc(/C=C2\Cc3ccccc3C2=O)c1		98.8%	90.7%	104%	96.9%			93.3%	103%
COc1cc(Cl)cc(-c2nn(-c3cccc(NC(=O)c4cc(C(F)(F)F)cc(C(F)(F)F)c4)c3)cc2-c2ccncc2)c1		69.8%	54.3%	58.2%	68.6%	-1.74% (active)	57.1%	55.3%	
O=C1/C(=C/c2ccc(F)cc2)Cc2ccccc21		99.5%	92.5%	98.2%	113%			98.3%	96.7%
COc1ccccc1NC(=O)c1sc2nc3c(cc2c1N)C(=O)CCC3		70.2%	70.5%	70.4%	52.7%		67.7%	89.6%	
O=C1CNc2cc(Cl)ccc2N1	89.1%	103%	81.6%	98.6%	97.8%	97.3%	93.3%	87.4%	
O=C(Nc1cccc(-n2cc(-c3ccncc3)c(-c3cc(O)cc(Cl)c3)n2)c1)Nc1ccc(Cl)c(Cl)c1		14.9%		6.85% (active)	5.31% (active)	-2.98% (active)	4.11% (active)	-27.1% (active)	

Compound	growth [1]	growth [2]	growth [3]	growth [4]	growth [5]	growth [6]	growth [7]	growth [8]	growth [9]
COc1cccc(N2CCN(CC(=O)N3CCN(c4nnc(-c5ccc(Cl)cc5)c(-c5ccc(Cl)cc5)n4)CC3)CC2)c1	57%	76.7%		57.1%	92.2%	55.4%	43.2%	28.4%	93.8%
Cc1ccc(NC(=O)c2sc3nc4c(cc3c2N)C(=O)CCC4)cc1		87.8%	84.8%	89.9%	56.6%	-3.97% (active)	70.9%	95.9%	
Cc1[nH]ccc2cc3nc4ccccc4c3cc12	30.7%	27.8%	8.89% (active)	15.4%	52%	4.99% (active)	17.1%	8.62% (active)	
COc1cc(-c2n[nH]nc2-c2ccccn2)cc(OC)c1OC	94.6%	89.7%		94.8%	124%	118%	97.7%	96.6%	151%
c1ccc2c(-c3nc4ccccc4[nH]3)cccc2c1	70%	47.3%	60.5%	52.7%	61.2%	29.1%	22.3%	11.6%	
O=C1/C(=C/c2ccccc2Cl)CCc2ccccc21		94.6%	97.4%	112%	81.8%			90.9%	89.4%
COc1cc(/C=C2\CN(S(=O)(=O)c3ccc(C)cc3)C/C(=C\c3cc(CN4CCOCC4)c(O)c(OC)c3)C2=O)cc(CN2CCOCC2)c1O	11.6%	-19.3% (active)	-89.3% (active)	-82.4% (active)	9.3% (active)		8.78% (active)	4.35% (active)	
COc1ccc(-c2cc(-c3cccnc3)nc3sc(C(=O)Nc4ccccc4)c(N)c23)cc1OC		57.2%	32.2%	41.1%	46.7%	65.1%	36.9%	32.1%	
CC(=O)Nc1c(Cl)cc2c(c1Cl)Cc1cc([N+](=O)[O-])ccc1-2	42.2%	97.1%	86.3%	79.5%		88.8%	57.2%	85%	
COc1cc(C(=O)c2cc3c(cc2C)OCO3)cc(OC)c1OC		32.4%	44.8%	36.3%	13.5%	-2.13% (active)		23.1%	62.8%
O=C(CNC(=O)c1cccc2ccccc12)Nc1ccccc1Oc1ccc(O)cc1	52.4% [5 µM]	55% [5 µM]		43.8% [5 µM]		17.6% [5 µM]	22.4% [5 µM]	19.6% [5 µM]	43.6% [5 µM]
COc1cc(/C=C/c2cc(/C=C/c3ccc(O)c(OC)c3)n(C(=O)c3ccc(Cl)cc3)n2)ccc1O		13.6%	0.559% (active)	11.5%	17.9%	7.49% (active)	0.628% (active)	5.8% (active)	
COc1ccc(-c2cc(-c3cccnc3)nc(S(=O)(=O)CC(=O)Nc3ccc(C)cc3)c2C#N)cc1OC		97.2%	59.8%	98.3%	91.2%		100%	75.2%	
COc1ccc(C2=NN(C=O)C(c3cccc(Nc4ccnc5cc(Cl)ccc45)c3)C2)cc1 (stereo not given)	36.1%	36.1%		35.9%		27.4%	17.1%	9.88% (active)	37.1%
CC(=O)/C(=C/c1ccc(Cl)cc1)C(=O)c1ccccc1		85.4%	65.5%	99.4%	85.2%			62%	101%
c1cc[n+](Cc2ccnc3ccccc23)cc1		102%	73.6%	94.2%	91.1%	109%		108%	
Cc1cc(C)cc(S(=O)(=O)n2ccc(-c3ccc4c(c3)CCC(C)(C)O4)n2)c1		88%		92.8%	72.5%	63%	96.3%	91.4%	
